Screening data (PubChem BioAssay)
Rows were chosen to be rich in hits. Some 2.5% of all compounds tested hit in one or more screens of this group.
TDP43 rescue – TDP-43 toxicity inhibition in yeast; TDP-43 expressing yeast growth rescue, BacTiter-Glo, 24 h; Potency, µM (highest dose often 46.1 µM), for the others: at the highest dose growth rescue (activation), most hits filed as activators; 1.8% of 410,000 active; AID 652104; note: potency is the fitted concentration of half-maximal effect; % of control where 0% means no effect; nearly all actives have a fitted effect of over 50% in size
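Galactose-induced TDP-43 yeast, OD600=0.02, compound pinned; 24 hr, 30 deg C; BacTiter-Glo luminescence for growth. Inhibitors of TDP-43 toxicity read as activators.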
aSyn rescue – rescues yeast growth from alpha-synuclein toxicity; Yeast expressing alpha-synuclein, growth rescue, BacTiter-Glo, 24 h; Potency, µM (series often up to 46.1 µM), for the others: at the highest dose growth rescue (activation), most hits filed as activators; 0.14% of 370,000 active; AID 652106; note: potency is the fitted concentration of half-maximal effect; % of control where 0% means no effect; nearly all actives have a fitted effect of over 65% in size
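Readout is rescue of growth in alpha-synuclein-expressing yeast, so inhibitors of toxicity appear as activators. Growth after 24 hr at 30 deg C in galactose medium is quantified by luminescence.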
Apoferritin bind – candidate novel general anesthetic via apoferritin binding; AID 485281; Potency, µM (series often up to 77.5 µM), inactives show at the highest dose activity change, negative = displacement, actives largely listed as inhibitors; 0.074% of 350,000 active; apoferritin/1-aminoanthracene competitive binding, fluorescence; note: potency is the fitted concentration of half-maximal effect; % is set by controls: 0 for no effect and ±100 for the full control effect; nearly all actives have a fitted effect of over 20% in size
Target sequence (P02791 2-175 limits assumed): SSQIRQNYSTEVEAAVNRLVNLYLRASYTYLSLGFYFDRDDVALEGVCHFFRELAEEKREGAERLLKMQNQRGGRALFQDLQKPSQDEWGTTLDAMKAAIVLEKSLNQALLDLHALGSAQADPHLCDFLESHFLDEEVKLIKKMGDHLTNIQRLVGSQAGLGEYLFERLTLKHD
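10 uM apoferritin + 50% sat. 1-AMA, PBS; cpd 10 min RT; Ex380/Em535 endpoint; normalized to free probe vs complex; 4-param Hill fit; propofol titration as pos. ctrl.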
CCT chaperon mod – modulators of cytosolic chaperonin (CCT/TRiC) activity | purified chaperonin ATPase assay, HTRF ADP detection, 30 min | activity change, % (concentration not given with the values), hits read low | 0.3% of 360,000 active | AID 651819; in the data active = activity change below about -30%; note: % is set by controls: 0 for no effect and ±100 for the full control effect
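TRiC at 40 or 20 nM final (batch-dependent) in 30 mM Tris pH 7.4, 100 mM KCl, 5 mM MgCl2, 1 mM DTT, with compound at single 76 uM and 10 uM ATP, 30 min at 37 deg C. ADP detected by HTRF Transcreener, 665/615 ratio.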
Mito fusion act – blocks mitochondrial division or promotes mitochondrial fusion; S. cerevisiae fusion-defective mutant growth rescue, CellTiterGlo 48 h; Potency, µM (highest dose often 46.1 µM), without a hit: at the highest dose growth rescue (activation), actives largely listed as activators; 0.23% of 320,000 active; AID 485298; note: potency is the fitted concentration of half-maximal effect; % of control where 0% means no effect; nearly all actives have a fitted effect of over 45% in size
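Yeast fusion mutant, YPEG (non-fermentable carbon), compound, 48 h at 37C non-permissive; CellTiterGlo added, 10 min RT, luminescence read. Rescued growth = division inhibition.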
Akt phos inh – blocks phosphorylation of Akt. Neuro2A IGF-stimulated pAkt S473 HTRF, 20 min; hits give low values. 0.32% of 360,000 active. activity change, % for hits at 50 µM; in the data active = activity change below about -80%; inconclusive = mostly about -51% to -80%; note: % is set by controls: 0 for no effect and ±100 for the full control effect
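Neuro2A cells in DMEM with 0.5% FBS, overnight at 37 deg C, given compound at single 50 µM final, then IGF (6 nM final) for 20 min at 37 deg C. Lysed; phospho-Akt Ser473 by HTRF after 24 h, 665/615 ratio.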
* hit, by the source's call; i = inactive; ? = inconclusive; nt = not tested or not shown; [ ] = another dose, or the depositor's remark. Unless noted, calls come from the whole dose curve; as a rule, active = well fitted curve in the direction sought with a large enough effect; inconclusive = small, poorly fitted or top-dose-only effect, or another doubt; inactive = no such curve, though single readings can be large; an effect the other way counts as inactive or inconclusive.

SMILES	TDP43 rescue	aSyn rescue	Apoferritin bind	CCT chaperon mod	Mito fusion act	Akt phos inh
Cn1c(=S)[nH]c2ccccc21	-6%	1%	-9%	-4	-2%	i
COc1ccc(NC(=O)C2Cc3c(-c4ccccc4Oc4ccccc4)ccnc3O2)cn1 (centres undefined)	?	8%	nt	-3	nt	i
N/C(=N\OC(=O)c1ccc(Cl)cc1Cl)c1ccc(Cl)cc1	10%	-42%	-8%	2	13%	i
N#Cc1ccc(N2CCCC2C(=O)O)c([N+](=O)[O-])c1 (centres undefined)	3%	2%	-8%	1	0%	-118%*
O=C(Nc1ccc2c(c1)OCO2)c1cc(C2CCCCN2C(=O)CCCc2ccccc2)on1 (centres undefined)	35µM*	7%	nt	2	nt	i
COc1ccc2sc(N(Cc3cccnc3)C(=O)c3cccs3)nc2c1	18%	nt	1%	nt	nt	nt
Fc1ccc(-c2nc(-c3c[nH]c4ccccc34)cs2)cc1	nt	-24%	nt	nt	nt	nt
O=C(CCNS(=O)(=O)c1ccc(Br)cc1)N1CCCCCCC1	-12%	2%	nt	1	-4%	i
CCS(=O)(=O)N1Cc2ccccc2CC1C(=O)Nc1ccc(OC)c(OC)c1 (centres undefined)	-20%	-4%	-12%	1	-2%	i
O=Cc1ccc(/C=C2\C=Cc3ccccc32)cc1	nt	-1%	nt	nt	nt	nt
COc1ccc(C)cc1NC(=O)CSc1nnc(COc2ccc(Cl)cc2)n1Cc1ccco1	?	19%	58%	0	14%	?
COc1ccc(-c2nc3scc(CCNS(=O)(=O)c4cccs4)n3n2)cc1	25µM*	nt	176%	nt	nt	nt
Cc1cc(C)c2c(-n3cccc3)n[nH]c2n1	-10%	1%	-10%	1	-1%	i
CCOC(=O)CSc1ncnc2c1sc1nc(N3CCOCC3)c3c(c12)CCCC3	-1%	-1%	-3%	-1	-2%	-84%*
CCN1C(=O)CSC1=Nc1ccc(Cl)c(Cl)c1	13µM*	-17%	?	3	7%	i
COc1ccc(CC(=O)Nc2nnc(SCc3ccccc3)s2)cc1S(=O)(=O)N1CCOCC1	?	8%	?	-3	0%	-110%*
CCCN(CCC)C(=O)Cn1c(=O)n(Cc2ccc(C(=O)NCCc3ccc(Cl)cc3)cc2)c(=O)c2ccccc21	9%	nt	9%	nt	nt	nt
O=C(Nc1ccccc1)N1CCN(c2nc3ccccc3s2)CC1	22µM*	6%	3%	1	1%	i
Cc1ccc(S(=O)(=O)N2CCN(c3nc(-n4c(=O)[nH]c5ccccc54)nc4ccccc34)CC2)cc1	nt	0%	nt	nt	nt	nt
CCOc1ccc(C(=O)CC(NCc2cccs2)C(=O)O)cc1 (centres undefined)	-16%	11µM*	-9%	0	-2%	i
CCOc1ccccc1N(C)C(=O)c1c2c(nc3ccccc13)C(=O)N(C1CCCCC1)C2	0%	nt	-9%	nt	nt	nt
O=C(CSc1nc2c([nH]c3ccccc32)c(=O)n1-c1cccc(Cl)c1)N1CCc2ccccc21	15%	23%	-2%	nt	nt	nt
Cc1nc(-c2ccccn2)nc(SCC(=O)c2ccc(F)cc2)c1Cl	11µM*	?	-24%	-3	-15%	i
COc1ccc(-c2nnc3n2N=C(c2c(OC)cccc2OC)CS3)c(OC)c1	nt	nt	-15%	nt	nt	nt
Cc1ccc(S(=O)(=O)NC(=O)NCc2ccc3c(c2)OCO3)cc1	24%	11%	-7%	-3	2%	-111%*
SMILES	TDP43 rescue	aSyn rescue	Apoferritin bind	CCT chaperon mod	Mito fusion act	Akt phos inh
CCN(C(=O)CSc1nc2ccccc2c2nc(CCn3c(C)nc4ccccc43)nn12)c1cccc(C)c1	-6%	nt	-9%	nt	nt	nt
Fc1ccccc1NC(=S)NCc1ccc(Cl)cc1	11µM*	1%	-19%	2	-23%	i
CCOC(=O)C1CCCN(C(=O)Cn2ncn3c(cc4sc(CC)cc43)c2=O)C1 (centres undefined)	25%	nt	2%	nt	nt	nt
COc1ccc(NC(=O)CN(C)C(=O)c2cc3c(s2)CCC3)cc1	8%	1%	nt	0	-2%	i
CC(=O)c1cccc(NC(=O)Cn2c(=O)c(CNc3ccc(C)cc3)cc3cc4c(cc32)OCCO4)c1	18%	2%	106%	nt	nt	nt
Cc1ccccc1OCCCC(=O)NCc1ccco1	4%	4%	-15%	2	-1%	-101%*
CCOc1ccc(CNC(=O)Cn2cc3c(n2)-c2c(oc(C(=O)N4CCOCC4)c2C)CC3)cc1	0%	nt	-10%	nt	nt	nt
Cc1ccc(Nc2nc(N)c([N+](=O)[O-])c(N3CCOCC3)n2)cc1C	18µM*	9%	?	-2	-29%	i
O=C(NCc1ccccc1C(F)(F)F)C1CC(c2ccccc2[N+](=O)[O-])=NO1 (centres undefined)	13µM*	4%	-18%	-2	1%	i
COc1ccc(-c2cc(NC=O)c3ncc(-c4cccc(OC)c4)n3c2)cc1	10µM*	-16%	nt	0	nt	i
O=C(CCC(=O)c1cccs1)OCC(=O)c1ccc(Cl)s1	12%	9%	28µM*	-1	-4%	i
Cn1cc(-c2ccc3c(c2)OCO3)c2ccccc21	25µM*	2%	nt	-1	nt	i
Cc1cccc(-c2nc(CCNC(=O)c3ccc(Br)o3)cs2)c1	16µM*	nt	?	nt	nt	nt
O=C(c1cc(-c2ccc3c(c2)OCO3)on1)N1CCN(c2ccc(F)cc2)CC1	-7%	1%	-4%	1	-7%	i
Cn1ncc2c(N3CCN(c4ccccc4F)CC3)ncnc21	13µM*	6%	4%	1	0%	i
Fc1ccc(N2CCN(c3ncnc4[nH]ncc34)CC2)cc1	2%	-10%	6%	nt	nt	nt
CC(C)(C)c1csc(NC(=O)c2cccs2)n1	16µM*	-13%	-6%	-1	13%	i
Cc1cccc(/C(N)=N/OC(=O)c2ccc(Br)o2)c1	4.5µM*	-36%	2%	-2	9%	i
O=C(CSc1nnc(CNc2ccc(Cl)cc2)n1Cc1ccccc1)NCc1ccco1	-3%	1%	-9%	-4	-5%	-109%*
CCOc1ccccc1-c1ccc(C(=O)O)o1	nt	nt	2%[163 µM]	nt	nt	nt
